The results in this text go back to PubChem BioAssay (NCI).

The structures appear in SMILES notation. About 83,000 compounds went through this panel and 20% of them were active in at least one assay; those are over-represented in the sample as a whole.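 For each line, cells grew in 96-well plates with the test compound present at a single concentration for 48 hours.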 Active and inactive are the calls of the source. Rule for the calls: active = growth percent below 10; inactive = the rest.

One assay has as its system MDA-MB-435 melanoma. The assay is described as follows: NCI-60 one-dose screen, 48 h (100 = growth as untreated, 0 = no growth, -100 = all killed). The note with it: 10 µM unless noted.
As for `CCN(CC)CCOCC[C@H]1CC[C@H]2[C@@H]3[C@H](C)Cc4cc(OS(N)(=O)=O)ccc4[C@H]3CC[C@]12C`, the growth is -63.7% (active).

Take `CCN(CC)c1ccc(/C=C/C(=O)c2cccc(NS(C)(=O)=O)c2)cc1`: the growth is 22.7% (inactive).

Consider `C/C(=C\CCc1ccoc1)CC/C=C(\C)CCCC1COC(=O)C1` (stereo not drawn), for which the growth was 88.8% (inactive).

In the case of `O=C(COc1ccc(/C=C2\Cc3ccccc3C2=O)cc1)c1ccc(Cl)cc1`, the growth was 95.4% (inactive).

Turning to `O=C(Nc1cccc(-n2cc(-c3ccncc3)c(-c3cc(O)cc(Cl)c3)n2)c1)Nc1ccc(Cl)c(Cl)c1`, the growth was -33.3% (active).

As for `CCc1nn2c(-c3ccc(Cl)cc3C)c(-c3cc(OC)c(OC)c(OC)c3)nc2s1`, the growth was 81.3% (inactive).

Regarding `C[N+]1(C)C2CC[C@@H]1CC(OC(=O)C(O)c1ccccc1)C2` (stereo partly drawn), the growth was 99.1% (inactive).

For `COc1ccc2c(c1)sc1nc(-c3ccc(Br)cc3)cn12`, the growth was 103% (inactive).

Turning to `O=C(COc1cccc(/C=C2\Cc3ccccc3C2=O)c1)c1ccc(Cl)cc1`, the growth is 114% (inactive).

Consider `O=C1C2C(C(=O)N1CC[Se][Se]CCN1C(=O)C3C(C1=O)[C@H]1C=C[C@@H]3C1)[C@H]1C=C[C@@H]2C1` (stereo partly drawn), for which the growth was -65.9% (active).

For the compound `COC(=O)[C@H]1[C@H]2C[C@@H]3c4[nH]c5cc(OC)ccc5c4CCN3C[C@H]2C[C@@H](OC(=O)/C=C/c2cc(OC)c(OC)c(OC)c2)[C@@H]1OC`, the growth was 7.45% (active).

On to `CC1C(=O)NC2=Nc3ccccc3C(=O)NN21` (stereo not drawn), for which the growth is 111% (inactive).

Turning to `C[C@H]1c2cccc(O)c2C(O)=C2C(=O)[C@]3(O)C(O)=C(C(N)=O)C(=O)[C@@H](N(C)C)[C@@H]3[C@@H](O)[C@@H]21`, the growth was 50.7% (inactive).

In the case of `CC(=O)N1N=C(c2ccc(Nc3nc(NCCO)nc(NCCO)n3)cc2)CC1c1ccc(Cl)cc1` (stereo not drawn), the growth was 101% (inactive).

`COC(=O)C1=CCC(n2cnc3c(N)ncnc32)O1` (stereo not drawn): the growth was 102% (inactive).

In the case of `Cc1nn(-c2ccccc2)c2nc(N)c(C3=NCCO3)nc12`, the growth is 101% (inactive).

Regarding `CCCc1n(Cc2ccc3ccccc3c2)cc[n+]1Cc1ccc2ccccc2c1`, the growth is -50.8% (active).

With `BrC1CC(Br)c2c1c1c(c3c2C(Br)CC3Br)C(Br)CC1Br` (stereo not drawn), the growth is 103% (inactive).

`O=C(CNc1ccc2c(c1)C(=O)c1ccccc1C2=O)Nc1ccc2c(c1)C(=O)c1ccccc1C2=O`: the growth was -82.4% (active).

`Cc1ccc(NC(=O)c2sc3nc4c(cc3c2N)C(=O)CCC4)cc1`: the growth was 14.6% (inactive).

As for `CCCCCCCCN(CCO)CCCCCCCC`, the growth was 108% (inactive).

On to `COc1cc(-c2nc3nc4sc(C)c(C)c4c(=O)n3[nH]2)cc(OC)c1OC`, for which the growth was 7.6% (active).

On to `COC(=O)Nc1ccc2ccc3c(NC(=O)OC)ccc4ccc1c2c43` (tested in a mixture with another compound), for which the growth was -22.3% (active).

In the case of `COc1ccc(Cl)cc1Nc1nc(C(F)(F)F)ccc1C(=O)N/N=C/c1c(Cl)cccc1Cl`, the growth is 62.7% (inactive).

In the case of `O=C(/C=C/c1cccc(O)c1)c1cccc(-n2cc(-c3ccccc3)[nH]c2=O)c1`, the growth is 33.8% (inactive).

`COc1ccc2c(=O)c(OC)c(-c3cc(OC)c(OC)c(OC)c3)oc2c1`: the growth is 105% (inactive).

For the compound `CC(=O)Nc1ccc(C(=O)COc2cccc(/C=C3\CCc4ccccc4C3=O)c2)cc1`, the growth is 85.8% (inactive).

On to `O=C1Nc2ccc(Cl)cc2[C@@](C#CC2CC2)(C(F)(F)F)O1`, for which the growth was 88% (inactive).

On to `CC(C)N(Cc1ccccc1)c1c(Cl)ssc1=O`, for which the growth is 108% (inactive).

With `CCCCCc1c(C)[nH]c(/C=C2\N=C(c3ccc[nH]3)C=C2OCc2ccccc2)c1C`, the growth was -93.9% [100 µM] (active).

On to `COc1cc(/C=C/C(=O)CC(=O)/C=C/c2ccc(OC(=O)C3C4CC5CC(C4)CC3C5)c(OC)c2)ccc1OC(=O)C1C2CC3CC(C2)CC1C3` (stereo not drawn), for which the growth was 112% (inactive).

Turning to `CC[C@H]1CN2CCc3cc(OC)c(OC)cc3C2C[C@@H]1CC1NCCc2cc(OC)c(OC)cc21` (stereo partly drawn), the growth is -71.2% (active).

As to `Cc1ccc(S(=O)(=O)NCCN2c3nc4ccccc4cc3Sc3cc4ccccc4nc32)cc1`, the growth is 105% (inactive).

Take `Cn1cnc([N+](=O)[O-])c1Sc1nc(N)nc2nc[nH]c12`: the growth was 25% (inactive).

For the compound `O=c1oc2c(cc1-c1ccc([N+](=O)[O-])cc1)C(O)Oc1ccccc1-2` (stereo not drawn), the growth is 89.3% (inactive).

For `CCCCCc1c(C)[nH]c(/C=C2\N=C(c3ccc[nH]3)C=C2Oc2ccc(Cl)cc2)c1C`, the growth was -71.7% [100 µM] (active).

For `CC1C(C)N(C(=O)CCl)c2ccccc2N1C(=O)CCl` (stereo not drawn), the growth is -20.9% (active).

For `Nc1nc(NC2CC2)c2ncn(C3C=CC(CO)C3)c2n1` (stereo not drawn), the growth was 105% (inactive).

As to `O=C(CNC(=O)c1cccc2ccccc12)Nc1ccccc1Oc1ccc(O)cc1`, the growth is -16.1% [5 µM] (active).

Another assay has as its system SW-620 colon. The assay is described as above. The note with it: 10 µM unless noted.
With `CCN(CC)CCOCC[C@H]1CC[C@H]2[C@@H]3[C@H](C)Cc4cc(OS(N)(=O)=O)ccc4[C@H]3CC[C@]12C`, the growth was -77.5% (active).

With `CCN(CC)c1ccc(/C=C/C(=O)c2cccc(NS(C)(=O)=O)c2)cc1`, the growth was 22.1% (inactive).

`C/C(=C\CCc1ccoc1)CC/C=C(\C)CCCC1COC(=O)C1` (stereo not drawn): the growth was 103% (inactive).

For `O=C(COc1ccc(/C=C2\Cc3ccccc3C2=O)cc1)c1ccc(Cl)cc1`, the growth is 107% (inactive).

With `O=C(Nc1cccc(-n2cc(-c3ccncc3)c(-c3cc(O)cc(Cl)c3)n2)c1)Nc1ccc(Cl)c(Cl)c1`, the growth is -33.8% (active).

Take `CCc1nn2c(-c3ccc(Cl)cc3C)c(-c3cc(OC)c(OC)c(OC)c3)nc2s1`: the growth was 82.5% (inactive).

In the case of `C[N+]1(C)C2CC[C@@H]1CC(OC(=O)C(O)c1ccccc1)C2` (stereo partly drawn), the growth is 109% (inactive).

In the case of `COc1ccc2c(c1)sc1nc(-c3ccc(Br)cc3)cn12`, the growth was 101% (inactive).

As for `O=C(COc1cccc(/C=C2\Cc3ccccc3C2=O)c1)c1ccc(Cl)cc1`, the growth is 97.2% (inactive).

As for `O=C1C2C(C(=O)N1CC[Se][Se]CCN1C(=O)C3C(C1=O)[C@H]1C=C[C@@H]3C1)[C@H]1C=C[C@@H]2C1` (stereo partly drawn), the growth is 8.38% (active).

Take `COC(=O)[C@H]1[C@H]2C[C@@H]3c4[nH]c5cc(OC)ccc5c4CCN3C[C@H]2C[C@@H](OC(=O)/C=C/c2cc(OC)c(OC)c(OC)c2)[C@@H]1OC`: the growth was 61.3% (inactive).

With `CC1C(=O)NC2=Nc3ccccc3C(=O)NN21` (stereo not drawn), the growth is 97.8% (inactive).

As to `C[C@H]1c2cccc(O)c2C(O)=C2C(=O)[C@]3(O)C(O)=C(C(N)=O)C(=O)[C@@H](N(C)C)[C@@H]3[C@@H](O)[C@@H]21`, the growth was 65.9% (inactive).

Consider `CC(=O)N1N=C(c2ccc(Nc3nc(NCCO)nc(NCCO)n3)cc2)CC1c1ccc(Cl)cc1` (stereo not drawn), for which the growth is 107% (inactive).

Regarding `COC(=O)C1=CCC(n2cnc3c(N)ncnc32)O1` (stereo not drawn), the growth is 106% (inactive).

As for `Cc1nn(-c2ccccc2)c2nc(N)c(C3=NCCO3)nc12`, the growth was 92.6% (inactive).

On to `CCCc1n(Cc2ccc3ccccc3c2)cc[n+]1Cc1ccc2ccccc2c1`, for which the growth was 8.13% (active).

With `BrC1CC(Br)c2c1c1c(c3c2C(Br)CC3Br)C(Br)CC1Br` (stereo not drawn), the growth is 83% (inactive).

Consider `O=C(CNc1ccc2c(c1)C(=O)c1ccccc1C2=O)Nc1ccc2c(c1)C(=O)c1ccccc1C2=O`, for which the growth was -89.9% (active).

As for `Cc1ccc(NC(=O)c2sc3nc4c(cc3c2N)C(=O)CCC4)cc1`, the growth is 67% (inactive).

Consider `CCCCCCCCN(CCO)CCCCCCCC`, for which the growth was 101% (inactive).

`COc1cc(-c2nc3nc4sc(C)c(C)c4c(=O)n3[nH]2)cc(OC)c1OC`: the growth is 79.1% (inactive).

As for `COC(=O)Nc1ccc2ccc3c(NC(=O)OC)ccc4ccc1c2c43` (tested in a mixture with another compound), the growth was 39.4% (inactive).

As to `COc1ccc(Cl)cc1Nc1nc(C(F)(F)F)ccc1C(=O)N/N=C/c1c(Cl)cccc1Cl`, the growth was 36.9% (inactive).

With `O=C(/C=C/c1cccc(O)c1)c1cccc(-n2cc(-c3ccccc3)[nH]c2=O)c1`, the growth was -32.1% (active).

For `COc1ccc2c(=O)c(OC)c(-c3cc(OC)c(OC)c(OC)c3)oc2c1`, the growth is 92.2% (inactive).

With `CC(=O)Nc1ccc(C(=O)COc2cccc(/C=C3\CCc4ccccc4C3=O)c2)cc1`, the growth was 47% (inactive).

`O=C1Nc2ccc(Cl)cc2[C@@](C#CC2CC2)(C(F)(F)F)O1`: the growth was 107% (inactive).

Take `CC(C)N(Cc1ccccc1)c1c(Cl)ssc1=O`: the growth was 110% (inactive).

For `CCCCCc1c(C)[nH]c(/C=C2\N=C(c3ccc[nH]3)C=C2OCc2ccccc2)c1C`, the growth is -34.7% [100 µM] (active).

For `COc1cc(/C=C/C(=O)CC(=O)/C=C/c2ccc(OC(=O)C3C4CC5CC(C4)CC3C5)c(OC)c2)ccc1OC(=O)C1C2CC3CC(C2)CC1C3` (stereo not drawn), the growth is 113% (inactive).

Consider `CC[C@H]1CN2CCc3cc(OC)c(OC)cc3C2C[C@@H]1CC1NCCc2cc(OC)c(OC)cc21` (stereo partly drawn), for which the growth is -20.3% (active).

For the compound `Cc1ccc(S(=O)(=O)NCCN2c3nc4ccccc4cc3Sc3cc4ccccc4nc32)cc1`, the growth was 87.7% (inactive).

Turning to `Cn1cnc([N+](=O)[O-])c1Sc1nc(N)nc2nc[nH]c12`, the growth was 50.7% (inactive).

For `O=c1oc2c(cc1-c1ccc([N+](=O)[O-])cc1)C(O)Oc1ccccc1-2` (stereo not drawn), the growth is 91.9% (inactive).

Take `CCCCCc1c(C)[nH]c(/C=C2\N=C(c3ccc[nH]3)C=C2Oc2ccc(Cl)cc2)c1C`: the growth was -31.7% [100 µM] (active).

`CC1C(C)N(C(=O)CCl)c2ccccc2N1C(=O)CCl` (stereo not drawn): the growth was -81.7% (active).

As to `Nc1nc(NC2CC2)c2ncn(C3C=CC(CO)C3)c2n1` (stereo not drawn), the growth is 106% (inactive).

`O=C(CNC(=O)c1cccc2ccccc12)Nc1ccccc1Oc1ccc(O)cc1`: the growth is 28.9% [5 µM] (inactive).
